From PubChem BioAssay
USP10 inh – human USP10 deubiquitinase inhibition. 47,000 compounds, 1.1% hits. purified USP10, Ub-rhodamine fluorescence, 60 min. Q14694. AID 1645856. inhibition, % at 20 µM
Target sequence (Q14694 whole entry, looked up): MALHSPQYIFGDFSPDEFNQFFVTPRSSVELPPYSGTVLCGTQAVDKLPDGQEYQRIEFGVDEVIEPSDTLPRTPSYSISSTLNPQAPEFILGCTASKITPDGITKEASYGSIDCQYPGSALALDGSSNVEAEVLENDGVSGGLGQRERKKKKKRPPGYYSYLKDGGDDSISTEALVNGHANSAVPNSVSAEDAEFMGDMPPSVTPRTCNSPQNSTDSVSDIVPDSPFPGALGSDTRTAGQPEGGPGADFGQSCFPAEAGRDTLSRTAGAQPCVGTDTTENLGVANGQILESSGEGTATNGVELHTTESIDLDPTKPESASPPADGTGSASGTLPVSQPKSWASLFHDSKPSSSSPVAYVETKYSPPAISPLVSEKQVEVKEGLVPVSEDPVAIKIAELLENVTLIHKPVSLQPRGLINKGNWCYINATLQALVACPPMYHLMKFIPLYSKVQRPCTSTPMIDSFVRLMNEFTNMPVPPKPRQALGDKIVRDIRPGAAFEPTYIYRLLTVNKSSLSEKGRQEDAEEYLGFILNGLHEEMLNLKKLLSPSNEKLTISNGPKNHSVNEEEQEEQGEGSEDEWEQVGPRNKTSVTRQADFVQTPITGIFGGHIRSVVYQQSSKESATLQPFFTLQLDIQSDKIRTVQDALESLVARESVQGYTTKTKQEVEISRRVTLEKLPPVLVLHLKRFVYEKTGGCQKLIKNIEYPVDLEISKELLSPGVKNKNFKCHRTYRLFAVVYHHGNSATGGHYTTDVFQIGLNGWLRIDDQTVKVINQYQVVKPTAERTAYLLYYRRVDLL
UCHL1 block – human UCHL1 deubiquitinase inhibition | P09936 | purified UCHL1, Ub-rhodamine cleavage fluorescence | inhibition, % at 20 µM | 47,000 compounds, 0.2% hits
USP7 inh – inhibitors of human USP7 deubiquitinase; 47,000 compounds, 0.3% hits; purified USP7, Ub-rhodamine cleavage fluorescence; Q93009; inhibition, % at 20 µM
USP8 inh – inhibitors of human USP8 deubiquitinase; 47,000 compounds, 4.2% hits; inhibition, % at 20 µM; purified USP8, Ub-rhodamine cleavage fluorescence, 30 min; P40818; AID 1645853
USP17 block – human USP17-like deubiquitinase inhibition | A8MUK1 | purified USP17, Ub-rhodamine cleavage fluorescence, 3 h | inhibition, % at 50 µM | 47,000 compounds, 6.5% hits | AID 1645855
USP30 inh – human USP30 deubiquitinase inhibition; Q70CQ3; purified USP30, Ub-rhodamine cleavage fluorescence; inhibition, % at 25 µM; 47,000 compounds, 5.3% hits
* hit, by the source's call; i = inactive; . = no result shown. A selection: hits, their analogues and other compounds. The true share with any hit is near 13%. Cut-off read from the data, not from the text of the source: active = inhibition above about 30%; inactive = the rest.

SMILES | USP10 inh | UCHL1 block | USP7 inh | USP8 inh | USP17 block | USP30 inh
COCCn1c(C)cc(C(=O)COC(=O)c2ccc3c(c2)nc(C)n3-c2ccccc2)c1C | -7 | -13 | -12 | -39 | -56 | -280
COc1ccccc1C1CCN(c2ncccc2[N+](=O)[O-])CC1 | 6 | 2 | -16 | -22 | 3 | 10
CC(CNC(=O)Cn1c(=O)c2cccn2c2ccccc21)c1ccccc1 (configuration not stated) | 10 | 3 | 7 | 27 | 17 | 32*
N#Cc1cccc(C(=O)N2C3CCC(O)(CC3)C2CN2CCOCC2)c1 (configuration not stated) | 4 | 1 | 2 | -1 | -1 | 2
COc1ccc(-c2nc3ncccc3o2)cc1NC(=O)COc1ccccc1Cl | 4 | 0 | 3 | -4 | 0 | -5
O=C(NCc1ccc(F)cc1)Nc1cccc2ccccc12 | 2 | 0 | 4 | 71* | 40* | 40*
Cc1cccc(CCC(=O)N2CCC(c3nc4ccc(F)cc4cc3C(N)=O)CC2)n1 | -2 | -1 | -11 | -2 | -50 | -44
COc1ccc(S(=O)(=O)Nc2ccccc2Cl)cc1C(=O)N1CCCCCC1 | 5 | 0 | 2 | 18 | 5 | 14
c1ccc(-c2n[nH]c(C3CCCN3)n2)cc1 (configuration not stated) | 0 | -2 | 0 | -47 | -10 | -2
COc1cccc(CNC(=O)C2CCCN(S(=O)(=O)N3CCOCC3)C2)c1 (configuration not stated) | 0 | 1 | 6 | 24 | 11 | 26
CC(C)C(=O)Nc1ccc(N2CCN(Cc3ccc(F)cc3)C2=O)nc1 | -3 | 1 | -1 | 29 | 62* | 18
Cc1cc(=O)n(CC(=O)NCc2ccccc2F)c2c1c(C)nn2-c1ccccc1 | 16 | 0 | 4 | 2 | 62* | 33*
CC(C)n1c(=O)[nH]c2c(C(=O)N3CCCCC3)snc2c1=O | 4 | 2 | 7 | 29 | 19 | 38*
Nc1c(-c2nc(-c3ccccc3)cs2)nnn1-c1ccccc1 | 1 | 4 | 0 | 3 | 8 | .
Cc1ccc2ncc(S(=O)(=O)c3ccccc3)c(N3CCC4(CC3)OCCO4)c2c1 | -5 | 2 | 0 | 6 | -1 | -21
COCCn1c(SCC(=O)c2ccc(NC(C)=O)cc2F)nc2ccccc21 | 6 | 6 | 9 | 32* | 28 | 2
COC(=O)c1ccc(NC(=O)CN2C(=O)C(=O)c3ccccc32)cc1 | 1 | 2 | -8 | 3 | 23 | .
CC(C)(C)OC(=O)NCc1ccc(C(=O)Nc2ccc(Cl)cn2)cc1 | 2 | 4 | 11 | 13 | 23 | 34*
Cc1ccc(NC(=O)Nc2nnc(CC(=O)N3CCCCC3)s2)cc1C | 4 | 2 | 2 | 6 | 3 | 12
Cc1ccccc1C(=O)NCCn1cc(SCC(=O)Nc2ccc3c(c2)OCCO3)c2ccccc21 | 9 | 4 | 7 | -19 | 22 | 89*
COc1ccccc1-c1noc(-c2nnn(Cc3nc(-c4ccc(C)cc4)oc3C)c2C)n1 | -2 | -2 | -1 | 2 | -7 | 32*
O=C(Cn1cnc(-c2noc(-c3ccncc3)n2)c1)N1CCN(c2ccccc2F)CC1 | -1 | -2 | 4 | 11 | 11 | 52*
CC(CCc1ccccc1)NC(=O)Cn1c(=O)c2cccn2c2ccccc21 (configuration not stated) | 15 | 0 | 9 | -5 | 82* | 19
COc1nc(OC)nc(N2CCC(NC(=O)C(Cc3ccc(C)cc3)NC(C)=O)CC2)n1 (configuration not stated) | 0 | 0 | 4 | -2 | 20 | 34*
CCN(c1ccccc1)S(=O)(=O)c1cc2[nH]c3c(c2cc1C)C(=O)CC(C)(C)C3 | 3 | 2 | 6 | 7 | 33* | 18
SMILES | USP10 inh | UCHL1 block | USP7 inh | USP8 inh | USP17 block | USP30 inh
CC(=O)Nc1ccc(NC(=O)C(C)Nc2ccc(Oc3ccccc3)cc2)cc1 (configuration not stated) | 0 | 8 | -3 | 61* | 4 | -81
CCCCCCCc1cc(OC(=O)c2c(CCCCCCC)cc(O)cc2O[C@@H]2O[C@H](CO)[C@H](O)[C@H](O)[C@H]2O)cc(O)c1C(=O)O | 100* | 69* | 100* | 99* | 102* | 108*
O=S(=O)(c1c[nH]c2ncccc12)N1CCN(c2ccccc2)CC1 | -3 | -2 | -3 | -7 | -7 | -55
CCc1ccc(NS(=O)(=O)c2cc(-c3[nH]ncc3C(=O)N3CCCCC3)oc2C)cc1 | 0 | 1 | -1 | 10 | 22 | 41*
COc1ccccc1N(CC(=O)NCc1ccc(F)cc1)C(=O)CCC(=O)Nc1ccccn1 | 0 | 4 | -26 | -3 | 3 | 35*
O=C(COc1ccccc1-c1nnc(-c2ccccc2)o1)NCCc1ccco1 | 19 | 24 | 15 | 86* | 35* | -38
O=C(Nc1ccccc1)C1CCc2nc(N3CCCC3)ncc2C1 (configuration not stated) | -2 | 0 | -26 | -14 | -2 | -13
COC(=O)c1cccc(Nc2c(-c3ccccc3O)nc3cnccn23)c1 | -3 | -1 | -5 | -8 | -8 | .
O=C(NCCc1ccccc1)C1CC(=O)N(c2ccc(OCC(=O)N3CCOCC3)cc2)C1 (configuration not stated) | 1 | -5 | 1 | 4 | 0 | -3
CC(C)COc1ccc(C(=O)N/C(=C/c2ccc3c(c2)OCO3)C(=O)O)cc1 | 8 | 0 | 7 | 30 | . | 37*
Cc1cccc(CCNC(=O)c2ccc(CNS(=O)(=O)c3ccc(F)cc3)cc2)c1 | 3 | 0 | 4 | -6 | -6 | 34*
COc1ccccc1CNc1nccn(-c2ccc3c(c2)OCCO3)c1=O | -1 | -1 | 3 | 3 | 2 | -1
O=C(Nc1ccccc1C(=O)O)c1ccc(CSCc2ccccc2)cc1 | 51* | 6 | -34 | -18 | 39* | -25
CN(Cc1ccccc1)C(=O)Cn1c(=O)[nH]c2c(-c3ccccc3F)c[nH]c2c1=O | -3 | -4 | 4 | 11 | -45 | -138
Cc1cc(-c2ccc(S(=O)(=O)NCCc3ccccc3)s2)on1 | 6 | 6 | 10 | 20 | 29 | 35*
CCCC(=O)N1CCC2(CC1)NC(=O)N(CCc1ccccc1)C2=O | 0 | 0 | 1 | 10 | 4 | -1
NC(=O)COC(=O)c1c2c(nc3ccccc13)/C(=C/c1ccc(Cl)cc1)CC2 | -6 | 3 | -11 | -173 | -142 | i
NS(=O)(=O)c1ccc(NC(=O)COC(=O)c2sc3cc(F)ccc3c2Cl)cc1 | 25 | 2 | 15 | 37* | 23 | 41*
O=C(CC1SCCNC1=O)Nc1cccc2ccccc12 (configuration not stated) | -3 | -4 | 0 | -27 | 0 | -8
Cc1ccc(CN2C[C@@H]3c4nc(N(C)C)ncc4CS(=O)(=O)[C@@H]3C2)cc1 | 4 | 0 | -1 | 1 | -3 | 31*
O=c1c2ccccc2c(-c2nc(-c3cccnc3)no2)cn1-c1cccc(F)c1 | -1 | 2 | 5 | 24 | 9 | 13
CC(C)c1ccc(S(=O)(=O)N2CCC(C(=O)N3CCc4sccc4C3)CC2)cc1 | -9 | 1 | 7 | 19 | 3 | 12
O=C(NCc1ccc(F)cc1)N1CCC(Nc2cccnc2)C1 (configuration not stated) | -6 | -8 | -20 | 35* | -30 | -344
